Rows were chosen to be rich in hits. Some 2.8% of all compounds tested hit in one or more screens of this group.
IDE inh = inhibits human insulin-degrading enzyme in HEK cells; 320,000 compounds, 0.41% hits; AID 434962; P14735; inhibition, % at 5.59 µM; FAbetaB cleavage, fluorescence polarization;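 active = percent inhibition above the average of all tested compounds plus 3 SD, set per screening campaign, cut at about 16% in these data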;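 note: IDE supplied by intact live HEK cells; FP after avidin binding of uncleaved biotin substrate so inhibition keeps polarization high; 0% = DMSO wells and 100% = 60 µM reference IDE inhibitor Ii1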
SKKanGAS inh = blocks kanamycin growth of S. pyogenes SKKanGAS strain; 300,000 compounds, 1.3% hits; BacTiter-Glo, 6 h; inhibition, % at 7.5 µM; AID 1662;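 active = mean replicate score, as percent of positive control median, at least 50; inconclusive = mean below 50 but one replicate at or above 50; inactive = mean and every replicate below 50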;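 note: strain carries kanamycin resistance gene driven by streptokinase promoter and grows in 40 µg/ml kanamycin; loss of luminescence reflects streptokinase promoter inhibition or plain growth inhibition; 0% = median of DMSO wells and 100% = positive control at its reference dose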
PP1 inh = PP1-alpha (human) inhibition in PP5 counter-screen; P62136; purified PP1alpha, OMFP fluorescence; inhibition, % at 6.7 µM; 320,000 compounds, 0.9% hits;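 active = inhibition above the mean inhibition of all tested compounds plus 3 SD, computed separately for each screening campaign, cut at about 15% in these data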
Target sequence (P62136 whole entry, looked up): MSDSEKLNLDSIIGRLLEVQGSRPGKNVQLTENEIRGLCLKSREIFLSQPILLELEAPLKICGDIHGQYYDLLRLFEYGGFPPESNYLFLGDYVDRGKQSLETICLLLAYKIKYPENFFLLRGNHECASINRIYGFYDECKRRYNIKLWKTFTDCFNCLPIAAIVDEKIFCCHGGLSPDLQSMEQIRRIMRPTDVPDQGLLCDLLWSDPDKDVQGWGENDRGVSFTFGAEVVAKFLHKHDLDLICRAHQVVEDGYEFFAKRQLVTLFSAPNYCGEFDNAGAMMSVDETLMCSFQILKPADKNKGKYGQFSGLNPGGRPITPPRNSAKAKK
Exocytosis inh = lytic granule exocytosis inhibition. TALL-104 LAMP-1 surface exposure, flow cytometry; cells stimulated with thapsigargin and PMA. inhibition, % at 10 µM. 360,000 compounds, 0.66% hits. AID 651702;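 active = inhibition above about 55%, limit read from the data; inconclusive = no clear call, values can overlap the other calls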
IDE cell activ = IDE (human) activation, cell-based. P14735. HEK cells, FAbeta-B cleavage, fluorescence polarization; 0% vehicle, 100% cell-free pure enzyme wells. activation, % at 5.96 µM. 340,000 compounds, 0.073% hits. AID 493087;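 active = activation above the mean of all tested compounds plus 3 SD, set per screening campaign, cut at about 17% in these data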
PP5 primary = PP5 (human) phosphatase inhibition; inhibition, % at 6.7 µM; 320,000 compounds, 0.18% hits; purified PP5c, OMFP substrate fluorescence; P53041;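 active = inhibition above the campaign's mean inhibition across all tested compounds plus 3 SD, cut at about 9.5% in these data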;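 note: 0% = DMSO only and 100% = 100 µM cantharidin control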
Active calls of the source: *; u = inconclusive; x = no result given.

SMILES | IDE inh | SKKanGAS inh | PP1 inh | Exocytosis inh | IDE cell activ | PP5 primary
O=c1cc(N2CCCCC2)c(-c2ccccc2)n[nH]1 | 4 | 5 | -2 | 0 | 1 | 2
CC(C)NC(=O)C(C)N1CCN(S(=O)(=O)c2ccc3ccccc3c2)CC1 (centres undefined) | 0 | 0 | -5 | 12 | 5 | 2
CN(c1ccccc1)c1nc(N2CCCC2)nc(-n2ccnc2)n1 | -4 | 52* | 12 | 2 | -4 | 1
CC1=NOC(=O)/C1=C\c1ccc(-c2cccc(Cl)c2)o1 | 2 | -12 | 13 | 100* | -2 | -3
Cc1cc(N/N=C/c2cccc(F)c2)nc(NCc2ccccc2)n1 | 1 | -2 | 9 | 42 | 4 | 2
O=C(COc1ccc2ccccc2c1)NNC(=O)c1ccc([N+](=O)[O-])cc1 | -2 | -13 | 5 | 2 | 3 | 0
COC(=O)c1cnc(Nc2nc(CN)cs2)nc1C(F)(F)F | x | x | x | -3 | x | x
O=C(Nc1ccc(OC(F)F)cc1)Nc1cccc(C(F)(F)F)c1 | 2 | 59* | 3 | 9 | 3 | 9
CC(C)CNC(=O)C1(C)CCCCCN1Cc1ccccc1-c1ccccc1 (centres undefined) | x | x | x | -6 | x | x
CC[C@@H](C(=O)[C@@H](C)[C@@H](O)[C@H](C)CCc1ccc(C)c(O)c1C(=O)O)[C@H]1O[C@](CC)([C@H]2CC[C@](O)(CC)[C@H](C)O2)C[C@@H]1C | -2 | 108* | 12 | -1 | 0 | 5
Cc1ccc(CC(=O)Nc2ccc(S(=O)(=O)Nc3ncccn3)cc2)cc1 | -1 | -1 | -6 | 2 | 6 | -1
CCOC(=O)C1=Nc2ccccc2C1=[N+]=[N-] | -6 | 103* | -3 | 2 | 2 | 4
COCCCNC(=S)NNC(=S)Nc1cccc(Cl)c1 | 7 | 52* | -5 | 3 | x | 3
COc1ccccc1C(=O)NC(=S)Nc1ccc(NC(=O)c2ccco2)cc1 | 1 | u | -3 | 68* | 0 | 1
O=C1CCc2cc(S(=O)(=O)NC3CCCCC3)cc3c2N1CC3 | 11 | -2 | -2 | 0 | 2 | 0
Cc1ccc(C(=O)N/C(=C/c2ccccc2)C(=O)NCC2CCCO2)cc1 (centres undefined) | 2 | -7 | -5 | 0 | -1 | 0
O=C(NC(=S)N1CCN(c2ccc(C(F)(F)F)cc2[N+](=O)[O-])CC1)c1cccs1 | -2 | 87* | 3 | -12 | -4 | 0
c1coc(-c2nc(-c3ccco3)c(-c3ccco3)nc2-c2ccco2)c1 | -7 | -18 | 43* | x | 3 | 2
CC(C)(C)NC(=O)CN(Cc1ccc2c(c1)OCO2)C(=O)CNS(=O)(=O)c1ccccc1 | -3 | 7 | -1 | -8 | -2 | 0
Cc1cc(C(F)(F)F)c2c(n1)sc1c(O)cc(=O)[nH]c12 | 4 | 50* | -3 | -1 | 1 | 1
NC(=O)[C@H]1CC2(CC(c3cccc(NC(=O)CC(c4ccccc4)c4ccccc4)c3)=NO2)CN1C(=O)C(c1ccccc1)c1ccccc1 (some centres undefined) | -1 | 24 | 17* | -2 | -5 | 3
O=C(C[C@H]1C/C=C\C[C@H](NC(=O)OCC2c3ccccc3-c3ccccc32)C(=O)OC[C@@H]2CCCN2C1=O)NCCO | 0 | x | x | -1 | 0 | x
Cc1cccc(C(=O)NC(=S)NNC(=O)c2ccccc2Cl)c1 | 3 | 86* | 3 | 8 | -12 | 5
Cc1ccc(Nc2nc3ccccc3[nH]2)nc1 | 1 | 66* | 4 | -4 | 2 | 3
CCN1CCN(S(=O)(=O)c2ccc(Cl)c(C(=O)Nc3ccccc3N3CCCC3)c2)CC1 | -5 | 20 | -1 | 2 | -3 | 3
SMILES | IDE inh | SKKanGAS inh | PP1 inh | Exocytosis inh | IDE cell activ | PP5 primary
COc1cc(/C=N/NC(=O)c2cc(-c3cccn3C)n[nH]2)cc(OC)c1OC | -6 | 63* | -1 | 0 | 3 | 2
Clc1ccc(Nc2ncnc3c2cnn3-c2ccccc2)cc1 | 2 | 81* | -1 | 5 | -9 | 4
O=C(NC(=O)c1ccccc1)C1=C(N2CCCC2)COC1=O | -5 | x | -3 | 17 | 3 | 2
Nc1ccccc1N=Cc1ccc(-c2cccc(Cl)c2)o1 | 6 | -5 | 0 | 96* | -5 | 6
CCOC(=O)C1=C(Cc2ccc(F)cc2)C(=O)c2ccccc2C1=O | 11 | 38 | 1 | 100* | -50 | 4
CCOC(=O)[C@]12CCCC=C1N(CCc1ccc(OC)c(OC)c1)C(=O)[C@H](CC(=O)NCc1ccc(C)o1)C2 | x | x | x | 2 | x | x
C[C@@H](NC(=O)c1[nH]cnc1C(=O)Nc1ccccc1)c1ccccc1 | 0 | x | 2 | -23 | -1 | 3
CCCC(=O)N1CCC1(C)C(=O)Nc1ccc2c(c1)OCCO2 (centres undefined) | x | x | x | -4 | x | x
COc1ccccc1CNC(=O)CN1C(=O)NC(c2ccccc2)(c2ccccc2)C1=O | 6 | x | x | 15 | 2 | x
Cc1[nH]n(-c2ccccc2)c(=O)c1/C=N/NC(=O)c1ccc(O)cc1O | -4 | 102* | 0 | -3 | 0 | 0
CC(C)=CCc1c(O)c(CC=C(C)C)c2c(c1O)C(=O)CC(c1ccc(O)cc1)O2 (centres undefined) | 0 | 102* | 1 | 16 | 11 | 5
Cc1cc2occ(CC(=O)NC3=NCCS3)c2cc1C(C)C | 5 | 65* | 1 | 3 | -6 | 2
Cc1nc2c(C(=O)NCCC(C)C)c[nH]n2c(=O)c1Cc1ccccc1F | -8 | 93* | 15* | -2 | -2 | 4
CC(=O)N1CCOCCOCCN(C(C)=O)CCOCC1 | 2 | -11 | -1 | -2 | 5 | -1
CCN(CC)S(=O)(=O)c1ccc(N2CCOCC2)c(NC(=O)c2nn(C(C)C)c(=O)c3ccccc23)c1 | x | x | x | 2 | x | x
COC(=O)[C@]12CCCCC=C1N(Cc1ccc3c(c1)OCO3)C(=O)[C@H](CC(=O)NCC13CC4CC(CC(C4)C1)C3)C2 | x | x | x | 12 | x | x
COc1ccc(CCN2C(=O)c3[nH]nc(-c4ccccc4O)c3C2c2cccc(Cl)c2)cc1 (centres undefined) | -1 | 71* | 6 | 62* | 3 | 7
O=C(Nc1ccc(Cl)c(Cl)c1)C1CC(=O)N(c2ccc(Br)cc2)C1 (centres undefined) | 4 | 54* | 7 | 7 | 3 | 7
CN(C)c1ccc(-c2nn3c(-c4ccccc4Cl)nnc3s2)cc1 | 4 | 19 | 16* | 4 | 6 | 2
CC(C)OC(=O)c1c2nc3ccccc3nc2n2c1[nH]c(=O)c1ccccc12 | 3 | 55* | -3 | x | x | -1
O=C(NCc1ccccc1)C(C1CC1)n1c(CSCCOc2ccccc2)nc2ccccc21 (centres undefined) | x | x | x | -7 | x | x
CCOC(=O)c1c(-n2cccc2)sc2c1CCCC2=O | -2 | 3 | -3 | -1 | 4 | -1
COc1ccc(OC)c2c1C(=O)c1ccccc1C2=O | -7 | 2 | -1 | x | x | 1

Source: PubChem BioAssay (several laboratories)
